Data from PMC11024108.

What was measured:
[1] = target: AP-2 complex subunit mu (UniProt P84091); experiment: cross-link between two proteins; cross-linking mass spectrometry
[2] = target: AP-2 complex subunit sigma (UniProt P62743); experiment: as above
[3] = target: SH3-containing GRB2-like protein 3-interacting protein 1 (UniProt Q8VD37); experiment: as above
[4] = target: Annexin A11 (UniProt P50995); experiment: as above
[5] = target: Ataxin-2 (UniProt Q99700); experiment: as above
[6] = target: AP-2 complex subunit beta (UniProt Q9DBG3); experiment: as above
[7] = target: AP2-associated protein kinase 1 (UniProt Q3UHJ0); experiment: as above
[8] = target: Alpha-internexin (UniProt P46660); experiment: as above
[9] = target: ATP synthase F(0) complex subunit e, mitochondrial (UniProt P56385); experiment: as above
[10] = target: Solute carrier family 25 member 3 (UniProt Q00325); experiment: as above
[11] = target: Aconitate hydratase, mitochondrial (UniProt Q99798); experiment: as above
[12] = target: Malate dehydrogenase, mitochondrial (UniProt P40926); experiment: as above
[13] = target: Alpha-actinin-2 (UniProt Q9JI91); experiment: as above
[14] = target: AP-2 complex subunit beta (UniProt P63010); experiment: as above
[15] = target: AP-2 complex subunit mu (UniProt Q96CW1); experiment: as above
[16] = target: Epidermal growth factor receptor substrate 15-like 1 (UniProt Q9UBC2); experiment: as above
[17] = target: Phosphatidylinositol-binding clathrin assembly protein (UniProt Q13492); experiment: as above
[18] = target: Elongation factor Tu, mitochondrial (UniProt P49411); experiment: cross-linking mass spectrometry
[19] = target: Large ribosomal subunit protein bL12m (UniProt P52815); experiment: cross-linking mass spectrometry
[20] = target: Large ribosomal subunit protein mL45 (UniProt Q9BRJ2); experiment: cross-linking mass spectrometry
[21] = target: Leucine-rich PPR motif-containing protein, mitochondrial (UniProt P42704); experiment: cross-linking mass spectrometry
[22] = target: 3-hydroxyacyl-CoA dehydrogenase type-2 (UniProt Q99714); experiment: cross-link between two proteins; cross-linking mass spectrometry
[23] = target: ATP synthase peripheral stalk subunit OSCP, mitochondrial (UniProt P48047); experiment: as above
[24] = target: Acyl-coenzyme A thioesterase 9, mitochondrial (UniProt Q9Y305); experiment: as above
[25] = target: Alpha-aminoadipic semialdehyde dehydrogenase (UniProt P49419); experiment: as above
[26] = target: Aspartate--tRNA ligase, mitochondrial (UniProt Q6PI48); experiment: as above
[27] = target: Delta(3,5)-Delta(2,4)-dienoyl-CoA isomerase, mitochondrial (UniProt Q13011); experiment: as above
[28] = target: Elongation factor G, mitochondrial (UniProt Q96RP9); experiment: as above
[29] = target: Heat shock protein 75 kDa, mitochondrial (UniProt Q12931); experiment: as above
[30] = target: Hydroxyacyl-coenzyme A dehydrogenase, mitochondrial (UniProt Q16836); experiment: as above
[31] = target: Isocitrate dehydrogenase [NAD] subunit alpha, mitochondrial (UniProt P50213); experiment: as above
[32] = target: NADH dehydrogenase [ubiquinone] 1 alpha subcomplex subunit 5 (UniProt Q16718); experiment: as above
[33] = target: Polyribonucleotide nucleotidyltransferase 1, mitochondrial (UniProt Q8TCS8); experiment: as above
[34] = target: Presequence protease, mitochondrial (UniProt Q5JRX3); experiment: as above
[35] = target: Stomatin-like protein 2, mitochondrial (UniProt Q9UJZ1); experiment: as above
[36] = target: Succinate-semialdehyde dehydrogenase, mitochondrial (UniProt P51649); experiment: as above
[37] = target: Transcription factor A, mitochondrial (UniProt Q00059); experiment: as above
[38] = target: Tyrosine--tRNA ligase, mitochondrial (UniProt Q9Y2Z4); experiment: as above
[39] = target: Zeta-crystallin (UniProt Q08257); experiment: as above

Measured: listed as a hit

Sequence of Trifunctional enzyme subunit alpha, mitochondrial, P40939 (P40939 whole entry): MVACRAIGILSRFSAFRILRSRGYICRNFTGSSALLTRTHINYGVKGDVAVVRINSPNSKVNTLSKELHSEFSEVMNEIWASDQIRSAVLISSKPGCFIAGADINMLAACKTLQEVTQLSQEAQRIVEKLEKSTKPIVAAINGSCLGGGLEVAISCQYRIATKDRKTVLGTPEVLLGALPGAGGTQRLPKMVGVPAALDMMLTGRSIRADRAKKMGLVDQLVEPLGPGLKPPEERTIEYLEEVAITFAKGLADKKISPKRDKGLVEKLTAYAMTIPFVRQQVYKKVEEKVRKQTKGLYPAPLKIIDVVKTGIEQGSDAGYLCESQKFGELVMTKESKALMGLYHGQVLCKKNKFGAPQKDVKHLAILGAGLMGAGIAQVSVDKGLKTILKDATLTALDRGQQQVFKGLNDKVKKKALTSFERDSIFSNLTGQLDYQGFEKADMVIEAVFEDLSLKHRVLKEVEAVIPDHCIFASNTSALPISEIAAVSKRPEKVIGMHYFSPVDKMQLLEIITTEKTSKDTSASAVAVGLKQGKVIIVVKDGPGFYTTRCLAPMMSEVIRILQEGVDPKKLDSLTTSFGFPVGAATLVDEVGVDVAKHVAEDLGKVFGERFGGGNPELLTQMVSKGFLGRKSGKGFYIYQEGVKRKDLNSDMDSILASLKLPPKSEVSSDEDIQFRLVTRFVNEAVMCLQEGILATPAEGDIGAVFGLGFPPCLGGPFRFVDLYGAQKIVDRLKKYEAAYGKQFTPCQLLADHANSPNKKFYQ
Sequence of Solute carrier family 25 member 3 (Q00325 whole entry): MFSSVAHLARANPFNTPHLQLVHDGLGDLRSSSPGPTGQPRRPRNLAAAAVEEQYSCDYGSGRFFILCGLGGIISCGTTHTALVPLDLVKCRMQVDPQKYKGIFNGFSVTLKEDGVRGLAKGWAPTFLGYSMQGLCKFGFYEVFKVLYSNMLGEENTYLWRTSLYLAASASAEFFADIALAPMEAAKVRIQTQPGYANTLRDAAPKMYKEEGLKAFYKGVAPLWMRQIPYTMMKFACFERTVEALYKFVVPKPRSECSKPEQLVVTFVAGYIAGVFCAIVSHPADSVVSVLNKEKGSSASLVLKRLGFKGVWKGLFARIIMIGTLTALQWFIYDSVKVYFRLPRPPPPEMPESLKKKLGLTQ
Sequence of Epidermal growth factor receptor substrate 15-like 1 (Q9UBC2 whole entry): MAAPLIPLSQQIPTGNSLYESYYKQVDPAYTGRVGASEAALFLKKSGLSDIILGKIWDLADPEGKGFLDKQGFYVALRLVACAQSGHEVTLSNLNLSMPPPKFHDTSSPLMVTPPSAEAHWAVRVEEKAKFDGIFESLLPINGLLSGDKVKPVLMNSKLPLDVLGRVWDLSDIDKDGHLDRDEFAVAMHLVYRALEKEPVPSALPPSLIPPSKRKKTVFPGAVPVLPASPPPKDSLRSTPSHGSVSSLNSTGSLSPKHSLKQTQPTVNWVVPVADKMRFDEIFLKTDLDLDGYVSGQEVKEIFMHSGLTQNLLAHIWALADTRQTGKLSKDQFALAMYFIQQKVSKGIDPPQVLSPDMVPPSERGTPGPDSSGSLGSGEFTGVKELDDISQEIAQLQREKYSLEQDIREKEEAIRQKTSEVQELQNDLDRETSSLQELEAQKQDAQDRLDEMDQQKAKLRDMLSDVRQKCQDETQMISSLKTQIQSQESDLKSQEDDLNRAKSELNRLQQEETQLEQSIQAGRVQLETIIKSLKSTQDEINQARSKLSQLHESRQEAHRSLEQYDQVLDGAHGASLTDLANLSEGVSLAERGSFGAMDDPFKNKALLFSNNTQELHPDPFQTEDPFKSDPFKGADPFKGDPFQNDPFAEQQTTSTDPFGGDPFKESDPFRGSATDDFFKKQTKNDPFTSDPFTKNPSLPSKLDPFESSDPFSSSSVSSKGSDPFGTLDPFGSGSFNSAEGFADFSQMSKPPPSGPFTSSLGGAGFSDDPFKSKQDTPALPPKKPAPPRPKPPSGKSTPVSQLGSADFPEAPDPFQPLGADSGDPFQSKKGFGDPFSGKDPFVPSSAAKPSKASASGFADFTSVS
Sequence of Acyl-coenzyme A thioesterase 9, mitochondrial (Q9Y305 whole entry): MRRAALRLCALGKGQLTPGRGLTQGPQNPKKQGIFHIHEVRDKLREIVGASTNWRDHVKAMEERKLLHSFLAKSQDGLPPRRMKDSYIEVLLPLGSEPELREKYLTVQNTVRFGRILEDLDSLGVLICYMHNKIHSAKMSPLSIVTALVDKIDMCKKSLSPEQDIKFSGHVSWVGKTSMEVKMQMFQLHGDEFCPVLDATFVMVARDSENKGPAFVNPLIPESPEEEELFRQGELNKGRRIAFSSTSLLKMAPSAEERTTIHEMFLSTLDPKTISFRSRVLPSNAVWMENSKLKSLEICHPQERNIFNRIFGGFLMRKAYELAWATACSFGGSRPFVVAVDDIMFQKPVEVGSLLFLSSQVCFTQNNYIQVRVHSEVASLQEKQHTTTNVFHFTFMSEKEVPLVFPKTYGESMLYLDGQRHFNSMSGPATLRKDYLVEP
Sequence of Presequence protease, mitochondrial (Q5JRX3 whole entry): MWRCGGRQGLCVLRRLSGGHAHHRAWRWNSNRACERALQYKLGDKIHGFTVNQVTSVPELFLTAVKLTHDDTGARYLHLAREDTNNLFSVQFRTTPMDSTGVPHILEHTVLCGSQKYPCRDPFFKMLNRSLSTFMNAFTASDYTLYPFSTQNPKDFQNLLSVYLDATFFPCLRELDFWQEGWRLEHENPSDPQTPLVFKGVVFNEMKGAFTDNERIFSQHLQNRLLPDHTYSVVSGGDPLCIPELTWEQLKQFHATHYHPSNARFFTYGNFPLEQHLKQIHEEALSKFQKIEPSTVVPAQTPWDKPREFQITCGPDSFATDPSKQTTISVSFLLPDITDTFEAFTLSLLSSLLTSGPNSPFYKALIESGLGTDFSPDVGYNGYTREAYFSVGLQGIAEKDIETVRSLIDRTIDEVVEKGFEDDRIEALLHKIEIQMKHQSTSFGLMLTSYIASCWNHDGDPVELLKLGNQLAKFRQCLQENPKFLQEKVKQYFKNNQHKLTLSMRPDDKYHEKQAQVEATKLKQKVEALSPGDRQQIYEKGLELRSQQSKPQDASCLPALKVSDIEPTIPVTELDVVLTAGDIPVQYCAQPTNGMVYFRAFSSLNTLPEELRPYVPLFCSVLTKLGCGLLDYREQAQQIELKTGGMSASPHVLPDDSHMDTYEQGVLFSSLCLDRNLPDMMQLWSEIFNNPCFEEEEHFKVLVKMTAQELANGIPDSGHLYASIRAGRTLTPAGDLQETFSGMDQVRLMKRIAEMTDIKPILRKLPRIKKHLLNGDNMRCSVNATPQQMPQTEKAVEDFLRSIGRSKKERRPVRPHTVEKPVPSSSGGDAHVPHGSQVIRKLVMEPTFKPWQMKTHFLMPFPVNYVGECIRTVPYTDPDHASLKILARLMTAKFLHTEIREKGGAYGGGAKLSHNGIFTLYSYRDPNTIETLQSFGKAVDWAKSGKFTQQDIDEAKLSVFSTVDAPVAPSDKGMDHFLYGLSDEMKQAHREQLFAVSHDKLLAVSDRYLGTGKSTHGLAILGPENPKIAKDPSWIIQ
Sequence of Elongation factor G, mitochondrial (Q96RP9 whole entry): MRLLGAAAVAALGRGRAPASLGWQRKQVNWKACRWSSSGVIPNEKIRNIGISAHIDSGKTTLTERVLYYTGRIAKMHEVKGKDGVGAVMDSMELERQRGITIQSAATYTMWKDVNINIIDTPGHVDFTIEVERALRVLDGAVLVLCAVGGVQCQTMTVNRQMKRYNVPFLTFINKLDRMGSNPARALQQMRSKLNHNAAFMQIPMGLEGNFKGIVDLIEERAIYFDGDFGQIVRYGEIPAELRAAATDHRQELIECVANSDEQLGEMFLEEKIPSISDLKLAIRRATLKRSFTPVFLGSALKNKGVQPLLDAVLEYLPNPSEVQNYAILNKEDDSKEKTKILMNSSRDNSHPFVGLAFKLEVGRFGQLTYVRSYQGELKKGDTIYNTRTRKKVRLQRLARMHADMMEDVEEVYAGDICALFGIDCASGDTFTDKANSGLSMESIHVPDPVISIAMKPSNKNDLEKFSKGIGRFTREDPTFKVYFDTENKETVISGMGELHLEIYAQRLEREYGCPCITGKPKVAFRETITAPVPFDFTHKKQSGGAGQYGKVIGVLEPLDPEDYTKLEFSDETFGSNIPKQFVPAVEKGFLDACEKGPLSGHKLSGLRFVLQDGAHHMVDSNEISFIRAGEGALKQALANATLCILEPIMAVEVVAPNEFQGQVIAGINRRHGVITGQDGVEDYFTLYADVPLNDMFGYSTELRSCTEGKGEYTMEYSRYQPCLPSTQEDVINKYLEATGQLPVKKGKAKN
Sequence of Alpha-internexin (P46660 whole entry): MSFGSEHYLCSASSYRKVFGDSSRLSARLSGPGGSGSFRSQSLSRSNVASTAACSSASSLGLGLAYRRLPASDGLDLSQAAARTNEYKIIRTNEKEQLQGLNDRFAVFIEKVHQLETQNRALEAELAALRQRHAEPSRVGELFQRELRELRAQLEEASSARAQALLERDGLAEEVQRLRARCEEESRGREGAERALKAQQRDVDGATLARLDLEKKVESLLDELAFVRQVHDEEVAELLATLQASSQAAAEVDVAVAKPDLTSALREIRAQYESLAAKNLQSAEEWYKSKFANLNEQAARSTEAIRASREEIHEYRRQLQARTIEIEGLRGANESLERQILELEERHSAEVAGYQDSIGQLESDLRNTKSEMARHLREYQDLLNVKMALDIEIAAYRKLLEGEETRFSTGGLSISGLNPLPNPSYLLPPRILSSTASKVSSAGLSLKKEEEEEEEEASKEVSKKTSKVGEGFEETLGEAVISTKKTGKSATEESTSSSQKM
Sequence of Zeta-crystallin (Q08257 whole entry): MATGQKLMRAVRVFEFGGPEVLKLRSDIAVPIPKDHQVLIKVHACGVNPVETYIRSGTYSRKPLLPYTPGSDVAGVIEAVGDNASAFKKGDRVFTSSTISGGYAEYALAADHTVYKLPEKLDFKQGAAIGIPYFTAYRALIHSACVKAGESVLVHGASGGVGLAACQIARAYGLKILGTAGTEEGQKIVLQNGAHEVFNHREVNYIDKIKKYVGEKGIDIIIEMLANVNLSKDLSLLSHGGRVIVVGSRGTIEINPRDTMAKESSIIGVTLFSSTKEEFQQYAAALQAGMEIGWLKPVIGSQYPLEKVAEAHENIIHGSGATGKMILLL

AP-1 complex subunit beta-1, O35643
yes: [1] | [2] | [3]

Annexin A7, P20073
yes: [4]

Ataxin-2-like protein, Q8WWM7
yes: [5]

AP-2 complex subunit alpha-1, P17426
yes: [6] | [7]

Neurofilament medium polypeptide, P08553
yes: [8]

Trifunctional enzyme subunit alpha, mitochondrial, P40939
yes: [9] | [10]

Fumarate hydratase, mitochondrial, P07954
yes: [11] | [12]

Synaptopodin, Q8CC35
yes: [13]

AP-2 complex subunit alpha-2, O94973
yes: [14] | [15] | [16] | [17]

Malate dehydrogenase, mitochondrial, P40926
not listed: [1] | [2] | [3] | [4] | [5] | [6] | [7] | [8] | [9] | [11] | [12] | [13] | [14] | [15] | [16] | [17]
yes: all other assays above
